# Laboratory results: the supplement of paper PMC4466236
# The full ranking holds about 33,000 sequences; the median of “E-score (dimensionless, -0.5 to 0.5)” is about -0.058, and the highest 2% start at about 0.35. Many of the other results were omitted from the sample, so the highest values are more common in it than they were.
# System: MvaT
# Assay: PBM 8-mer E-score (mean of HK and ME arrays) (E-score (dimensionless, -0.5 to 0.5)); higher = stronger relative binding preference
# Description: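 Protein binding microarray: GST-tagged full-length MvaT (P. aeruginosa PAO1) bound to two universal double-stranded 60-mer arrays (ME and HK), each with a constant 25-mer primer and a variable 35-mer region covering all 8-mers. The 8-mer E-score (rank-based, range -0.5 to 0.5, >0.45 = specific binding) is the mean of the two arrays.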
row,Sequence,PBM 8-mer E-score
1,AATATACA,0.413
2,AAATATAG,0.332
3,CACGTCTC,-0.173
4,GAAAGTGA,0.135
5,AAAAGTGC,0.142
6,CCTGAATA,0.0626
7,TCATGACA,-0.0413
8,AAGATTGG,0.154
9,ATAAATCC,0.25
10,CAATTATG,0.329
11,AATACTAA,0.356
12,CTGTCCTA,-0.112
13,ATATTAGA,0.407
14,GGAATTAC,0.149
15,CTATTATA,0.44
16,GGTAATTA,0.286
17,ATTATTCA,0.328
18,GAGTAATA,0.287
19,ACACATTA,0.355
20,ACTTAAAG,0.159
21,CTCTAAAA,0.0251
22,CTATCCAA,-0.0391
23,TCATATGA,0.204
24,GATAATTA,0.419
25,GTGCGTTA,0.133

row,Sequence,PBM 8-mer E-score
1,AAATGGTC,-0.0709
2,ACTATAGA,0.127
3,AGCTGTCA,-0.156
4,ATAAACTG,0.175
5,CATATTCA,0.184
6,ACTTAATG,0.287
7,ATAAAGTG,0.228
8,GGCATATA,0.217
9,TCGTATAA,0.148
10,AAAAGTGA,0.0292
11,CCGCACGG,-0.212
12,AATAACAT,0.32
13,GGTCCGAA,-0.0643
14,AGTTTAAC,0.244
15,CCCGGATA,-0.0749
16,AGTTCAGG,0.0672
17,CAGTTTAA,0.26
18,ACGGACGA,-0.238
19,CTATTATC,0.263
20,AGTTATTA,0.414
21,ATTAGCAC,0.0511
22,AGATATGG,0.00259
23,GGCCCCTA,-0.222
24,GGAAATCA,-0.0787
25,AGTCATCG,-0.269

row,Sequence,PBM 8-mer E-score
1,AAGAGGTC,-0.209
2,AAACTTTA,0.357
3,CATTAGTA,0.191
4,TATTAAAA,0.41
5,CTCCCTAA,-0.204
6,AAAGTATC,0.211
7,CCCTACAC,-0.212
8,GAATCATA,0.151
9,CTTTAATC,0.141
10,GTTATTGA,0.311
11,CTCTCATA,0.00755
12,CTATTACA,0.267
13,AGGAGCAG,-0.32
14,CTTTATTC,0.209
15,CGCAAGTA,0.195
16,AATAAAGC,0.292
17,CTTACGCA,-0.158
18,CACACCTA,0.0249
19,ATACAATG,0.204
20,TAGATATA,0.368
21,AATACATT,0.374
22,CAAGCGTG,-0.266
23,AAATAATT,0.438
24,GCCTTGGA,-0.206
25,AATTAAAG,0.355

row,Sequence,PBM 8-mer E-score
1,ACAATATA,0.425
2,CAAGCCTG,-0.209
3,AAAAATAC,0.158
4,AGTAATAA,0.327
5,TAATACCA,0.336
6,CCTCGTGA,-0.253
7,AAACTTAA,0.326
8,TAAGCCTA,-0.0915
9,CCGCAAAG,-0.132
10,ATCTTATA,0.238
11,ACCTAAGA,-0.0551
12,CTATTAAC,0.315
13,GAGGAAAC,-0.144
14,AATAAGAG,0.222
15,AGCTATAT,0.328
16,CCCGTGCG,-0.273
17,CTTAATTA,0.454
18,ATTTGTTG,0.172
19,AAAATTTT,0.354
20,CTACCGCA,-0.134
21,ATATACAT,0.365
22,TATAAAAA,0.371
23,TTATTGAA,0.279
24,CAATAGTA,0.264
25,TAAATTTA,0.414

row,Sequence,PBM 8-mer E-score
1,CAATTAAA,0.305
2,AATAATCC,0.26
3,AACTCTGC,0.143
4,AATTACAT,0.327
5,TAGTTTAA,0.398
6,CAGAGCCC,-0.374
7,CGCGGTGA,-0.142
8,AGGAGAAC,-0.112
9,CTGGAACA,0.00992
10,TATACTAA,0.391
11,TCCTTCAA,-0.14
12,GAAGATGA,-0.128
13,GCATATTA,0.278
14,ATTATCAA,0.321
15,ATAAGTAT,0.356
16,GCTATAAA,0.217
17,CCTGCACG,-0.224
18,ATATAAAC,0.433
19,AGTCCGAG,-0.29
20,CCATCTGA,-0.117
21,GGGACGGA,-0.273
22,GTTTAAAA,0.293
23,ATAATAGA,0.364
24,CCTACCTC,-0.226
25,CAATCAGC,-0.0173

row,Sequence,PBM 8-mer E-score
1,GAATTATA,0.374
2,ATGATATG,0.199
3,ACAGTTAT,0.305
4,ACAGGTTG,-0.21
5,ACTCAGAT,0.101
6,AGTAATAG,0.213
7,GATTAAAA,0.217
8,CGAAATTC,0.192
9,CGGCTTGA,-0.132
10,GAATGTAA,0.232
11,CCCGGCCC,-0.325
12,CTAAAAAA,0.0548
13,ACATGTAA,0.361
14,CTATATAC,0.377
15,AATTGTAA,0.305
16,CATTACAA,0.166
17,GATGTTAA,0.277
18,AAATTATT,0.401
19,GCCTAGCC,-0.187
20,TCTAATAA,0.332
21,CTATTCTA,0.131
22,AATTAATT,0.469
23,CCGAATAG,-0.0201
24,TGCGTCAA,-0.0324
25,GATTATAC,0.223

row,Sequence,PBM 8-mer E-score
1,CTGAATGC,-0.0524
2,AGTATTTG,0.308
3,CCGGATAC,-0.146
4,ATACATAA,0.336
5,CATGTATA,0.264
6,ACAGATAA,0.287
7,CGGAGTAC,-0.128
8,CTGATATA,0.358
9,CTATCCAG,-0.0225
10,CAATGAGA,-0.0714
11,AACTAATG,0.312
12,CTATAATA,0.42
13,CTAATCAA,0.102
14,CCATATAA,0.343
15,CAGATTAA,0.137
16,ACATTAAA,0.359
17,AGTCCAGA,-0.101
18,AACGCGGA,-0.163
19,GCATACCA,-0.104
20,CGAATATA,0.355
21,AATAATGA,0.361
22,AGAATAGG,-0.0847
23,CTACCTAC,-0.00994
24,CCAACCGA,-0.0134
25,TATTCTGA,0.132

row,Sequence,PBM 8-mer E-score
1,AAGGAGTC,-0.047
2,GAAATTAA,0.331
3,GCCGCTGA,-0.231
4,CAGTTATA,0.36
5,AAATAATA,0.428
6,AAAGCCTA,0.125
7,GATATAAC,0.372
8,TGCGGAAA,0.107
9,ACTATAAG,0.273
10,CATATTTA,0.371
11,CAGATATA,0.237
12,GAACATAA,0.256
13,ATCTGCTA,0.109
14,CTTAAAAA,0.163
15,ATTCTTGA,0.0466
16,CAATATGA,0.244
17,AAATTTCT,0.148
18,GTCATAAC,0.0325
19,CAGTTGAC,0.0902
20,CTCTACTC,-0.0821
21,GTAAATCA,0.189
22,GTTATTAA,0.383
23,TACTCCAA,0.097
24,AGCTGGTA,-0.107
25,ATCGGTAA,-3.6e-06

row,Sequence,PBM 8-mer E-score
1,CCAGATGG,-0.281
2,CCATATAC,0.153
3,CGGTTATA,0.224
4,AATTTTTG,0.194
5,AGGACGTA,-0.138
6,GCCGATGA,-0.199
7,ATAATTAC,0.378
8,TTGTTAAA,0.346
9,ATGAAACA,0.181
10,TGGTGCAA,0.0798
11,TACTCTGA,-0.066
12,GATATCAC,0.119
13,TAGGAGGA,-0.23
14,TCGTTAAA,0.156
15,CTAATACA,0.325
16,AATAAATT,0.436
17,AATGTTAG,0.209
18,ATGTTTAA,0.391
19,AGAACTTA,0.256
